Tests used:
Test in all cases: universal protein binding microarray (PBM); transcription factors of Arabidopsis thaliana; high values mean tight binding
GST-ANAC092(1-176) = molecular target: T1, GST-ANAC092(1-176) (Arabidopsis thaliana, UniProt Q9FKA0 1-176); details: protein: recombinant; tags: GST; chain copies: 2; dsDNA, one strand shown
T1 sequence: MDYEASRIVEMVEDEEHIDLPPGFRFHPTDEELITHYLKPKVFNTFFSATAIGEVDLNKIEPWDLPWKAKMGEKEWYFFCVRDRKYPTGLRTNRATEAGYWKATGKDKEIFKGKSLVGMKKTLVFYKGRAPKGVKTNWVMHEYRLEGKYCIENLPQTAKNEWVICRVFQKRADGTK
In short: (§1)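 GST-tagged proteins (NAC-domain, full-length or DNA-binding-domain) were induced in cells, with zinc acetate supplied for zinc-finger proteins, then purified on glutathione–Sepharose 4B. Each was tested in duplicate at 200 to 500 nM final on custom all-10-mer Agilent 4 × 180K arrays rendered double-stranded by primer extension. The binding value is the normalised enrichment score (E-score) across gapped and ungapped 8-mers.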

GST-ANAC019 NAC domain = molecular target: T2, GST-ANAC019 NAC domain (Arabidopsis thaliana, UniProt Q9C932 14-162); details: protein: recombinant; tags: GST; chain copies: 2; dsDNA, one strand shown
T2 sequence: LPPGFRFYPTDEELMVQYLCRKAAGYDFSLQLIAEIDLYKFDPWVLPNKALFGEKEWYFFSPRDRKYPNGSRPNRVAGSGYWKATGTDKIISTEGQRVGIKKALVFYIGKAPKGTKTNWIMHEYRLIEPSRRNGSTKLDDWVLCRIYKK
In short: as §1

GST-ATAF1 NAC domain = molecular target: T3, GST-ATAF1 NAC domain (Arabidopsis thaliana, UniProt Q39013 7-158); details: protein: recombinant; tags: GST; chain copies: 2; dsDNA, one strand shown
T3 sequence: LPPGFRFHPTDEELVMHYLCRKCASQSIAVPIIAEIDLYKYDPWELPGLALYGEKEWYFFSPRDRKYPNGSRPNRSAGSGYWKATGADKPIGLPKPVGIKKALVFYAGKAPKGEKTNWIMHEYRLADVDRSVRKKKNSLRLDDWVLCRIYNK
In short: as §1

[1] = molecular target: T4, GST-ANAC092(1-285) full length (Arabidopsis thaliana, UniProt Q9FKA0 1-285); details: protein: recombinant; tags: GST; chain copies: 2; dsDNA, one strand shown
T4 sequence: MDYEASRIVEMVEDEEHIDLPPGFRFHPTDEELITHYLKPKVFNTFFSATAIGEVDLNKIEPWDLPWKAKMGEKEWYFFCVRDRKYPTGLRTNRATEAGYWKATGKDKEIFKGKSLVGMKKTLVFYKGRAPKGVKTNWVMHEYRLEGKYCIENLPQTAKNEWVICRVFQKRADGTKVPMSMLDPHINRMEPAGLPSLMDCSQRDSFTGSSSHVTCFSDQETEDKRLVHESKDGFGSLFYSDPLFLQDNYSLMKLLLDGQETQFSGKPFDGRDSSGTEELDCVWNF
In short: as §1

GST-NAP(1-166) = molecular target: T5, GST-NAP(1-166) (Arabidopsis thaliana, UniProt O49255 1-166); details: protein: recombinant; tags: GST; chain copies: 2; dsDNA, one strand shown
T5 sequence: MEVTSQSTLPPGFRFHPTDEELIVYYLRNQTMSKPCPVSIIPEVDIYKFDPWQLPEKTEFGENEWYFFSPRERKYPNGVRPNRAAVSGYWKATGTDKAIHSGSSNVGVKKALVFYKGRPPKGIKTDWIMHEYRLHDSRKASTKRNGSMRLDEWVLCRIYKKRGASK
In short: as §1

GST-NST2(1-184) = molecular target: T6, GST-NST2(1-184) (Arabidopsis thaliana, UniProt Q9M274 1-184); details: protein: recombinant; tags: GST; chain copies: 2; dsDNA, one strand shown
T6 sequence: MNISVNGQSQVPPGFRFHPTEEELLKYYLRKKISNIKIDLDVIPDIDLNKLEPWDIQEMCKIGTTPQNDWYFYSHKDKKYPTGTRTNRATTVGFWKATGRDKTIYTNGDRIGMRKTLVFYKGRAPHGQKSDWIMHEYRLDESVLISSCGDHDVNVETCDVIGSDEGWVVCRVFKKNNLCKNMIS
In short: as §1

GST-SND1(1-203) = molecular target: T7, GST-SND1(1-203) (Arabidopsis thaliana, UniProt Q9LPI7 1-203); details: protein: recombinant; tags: GST; chain copies: 2; dsDNA, one strand shown
T7 sequence: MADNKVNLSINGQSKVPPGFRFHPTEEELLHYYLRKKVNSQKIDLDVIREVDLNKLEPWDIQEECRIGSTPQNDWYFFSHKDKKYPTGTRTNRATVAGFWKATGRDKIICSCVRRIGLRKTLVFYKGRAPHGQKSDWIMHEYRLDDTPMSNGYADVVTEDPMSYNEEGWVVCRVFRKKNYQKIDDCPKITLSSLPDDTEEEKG
In short: as §1

GST-VND3 NAC domain = molecular target: T8, GST-VND3 NAC domain (Arabidopsis thaliana, UniProt Q9FH59 12-162); details: protein: recombinant; tags: GST; chain copies: 2; dsDNA, one strand shown
T8 sequence: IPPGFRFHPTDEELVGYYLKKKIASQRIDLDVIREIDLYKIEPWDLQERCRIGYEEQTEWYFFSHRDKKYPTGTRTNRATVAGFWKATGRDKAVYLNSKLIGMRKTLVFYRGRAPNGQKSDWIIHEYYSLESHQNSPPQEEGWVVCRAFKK
In short: as §1

GST-VND7 NAC domain = molecular target: T9, GST-VND7 NAC domain (Arabidopsis thaliana, UniProt Q9C8W9 9-158); details: protein: recombinant; tags: GST; chain copies: 2; dsDNA, one strand shown
T9 sequence: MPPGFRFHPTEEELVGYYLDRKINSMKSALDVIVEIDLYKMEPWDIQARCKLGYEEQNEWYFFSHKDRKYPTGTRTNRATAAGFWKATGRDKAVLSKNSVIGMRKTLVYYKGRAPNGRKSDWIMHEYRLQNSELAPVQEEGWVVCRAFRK
In short: as §1

GST-NTL6(1-168) = GST-NTL6(1-168) (Arabidopsis thaliana, UniProt Q9SCK6 1-168); details: protein: recombinant; tags: GST; chain copies: 2; dsDNA, one strand shown
In short: as §1

GST-ANAC055(1-171) = molecular target: T10, GST-ANAC055(1-171) (Arabidopsis thaliana, UniProt Q9LDY8 1-171); details: protein: recombinant; tags: GST; chain copies: 2; dsDNA, one strand shown
T10 sequence: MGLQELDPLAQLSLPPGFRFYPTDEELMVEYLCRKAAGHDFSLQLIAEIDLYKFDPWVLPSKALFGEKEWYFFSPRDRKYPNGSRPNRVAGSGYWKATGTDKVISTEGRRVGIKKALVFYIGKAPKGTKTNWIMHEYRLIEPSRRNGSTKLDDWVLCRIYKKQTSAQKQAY
In short: as §1

GST-WRKY1(266-371) = GST-WRKY1(266-371) (Arabidopsis thaliana, UniProt Q9SI37 266-371); details: protein: recombinant; tags: GST; dsDNA, one strand shown
In short: as §1

GST-NTL8 NAC domain = molecular target: T11, GST-NTL8 NAC domain (Arabidopsis thaliana, UniProt Q9XIN7 14-156); details: protein: recombinant; tags: GST; chain copies: 2; dsDNA, one strand shown
T11 sequence: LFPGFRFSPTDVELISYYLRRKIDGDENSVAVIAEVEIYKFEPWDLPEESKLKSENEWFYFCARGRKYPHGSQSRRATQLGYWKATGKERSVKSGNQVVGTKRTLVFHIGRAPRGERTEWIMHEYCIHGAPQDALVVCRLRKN
In short: as §1

GST-NTL6(1-168), sequence (Q9SCK6 1-168): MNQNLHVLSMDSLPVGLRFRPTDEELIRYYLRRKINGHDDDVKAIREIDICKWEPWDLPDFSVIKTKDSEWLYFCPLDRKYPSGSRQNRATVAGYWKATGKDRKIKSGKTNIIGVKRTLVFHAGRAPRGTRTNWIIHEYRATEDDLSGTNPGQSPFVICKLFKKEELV
GST-WRKY1(266-371), sequence (Q9SI37 266-371): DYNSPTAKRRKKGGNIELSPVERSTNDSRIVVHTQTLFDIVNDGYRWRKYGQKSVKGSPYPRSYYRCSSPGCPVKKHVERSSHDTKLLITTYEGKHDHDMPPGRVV

Sequence | binding signal (GST-ANAC092(1-176)) [E-score] | binding signal (GST-ANAC019 NAC domain) [E-score] | binding signal (GST-ATAF1 NAC domain) [E-score] | binding signal [1] [E-score] | binding signal (GST-NAP(1-166)) [E-score] | binding signal (GST-NST2(1-184)) [E-score] | binding signal (GST-SND1(1-203)) [E-score] | binding signal (GST-VND3 NAC domain) [E-score] | binding signal (GST-VND7 NAC domain) [E-score] | binding signal (GST-NTL6(1-168)) [E-score] | binding signal (GST-ANAC055(1-171)) [E-score] | binding signal (GST-WRKY1(266-371)) [E-score] | binding signal (GST-NTL8 NAC domain) [E-score]
ACGCTACC | 0.455 | 0.118 | 0.144 | 0.48 | 0.0969 | 0.34 | 0.475 | 0.0872 | 0.181 | – | – | – | –
CGTCAACA | 0.149 | 0.0912 | 0.156 | 0.196 | 0.116 | 0.111 | 0.181 | 0.0753 | – | 0.0991 | 0.135 | 0.435 | –
ACAAGTTA | 0.362 | – | 0.162 | 0.41 | – | 0.194 | 0.216 | 0.152 | 0.146 | – | 0.106 | – | –
CAAAAGTC | 0.0755 | – | 0.222 | 0.112 | – | 0.252 | 0.133 | 0.141 | – | 0.0864 | 0.138 | 0.432 | –
AATTACGC | 0.17 | – | 0.18 | 0.243 | 0.144 | 0.199 | 0.428 | 0.119 | 0.13 | – | 0.155 | – | –
GGCGTGTA | 0.4 | 0.198 | 0.163 | 0.439 | 0.13 | 0.14 | 0.142 | 0.118 | – | – | 0.109 | – | –
AGCGTCAA | 0.0554 | – | 0.0689 | 0.158 | 0.0978 | 0.135 | 0.246 | – | 0.0921 | – | – | 0.408 | 0.12
GTAGTCAA | – | – | 0.191 | – | 0.0663 | 0.112 | 0.0829 | 0.134 | – | 0.0675 | 0.168 | 0.478 | –
CAGTCAAA | 0.125 | 0.0978 | 0.11 | 0.0634 | 0.0821 | – | 0.124 | – | 0.0973 | 0.0796 | 0.063 | 0.478 | 0.104
ACAGGGAA | 0.128 | – | – | – | 0.0751 | 0.0924 | 0.108 | 0.115 | – | 0.239 | 0.0748 | – | 0.409
TCACGCCA | 0.436 | 0.223 | 0.178 | 0.454 | 0.0509 | 0.263 | 0.358 | 0.0902 | – | – | 0.156 | – | –
CAAGTCAG | – | – | – | 0.11 | – | – | 0.0706 | 0.0527 | – | – | – | 0.417 | –
CCACGCTA | 0.405 | 0.155 | – | 0.432 | – | 0.219 | 0.329 | 0.0665 | – | – | – | – | 0.0925
ACACGCCT | 0.319 | 0.189 | 0.212 | 0.411 | – | – | 0.0623 | 0.0938 | – | – | 0.173 | – | –
